# Screening data as filed in PubChem.
# PGC1a acetyl inh: lowers PGC1a acetylation signal in U2OS cells | 350,000 compounds, 0.17% hits | AID 651687 | inhibition, % at 15.6 µM | AlphaScreen anti-acetyl-lysine; with virally co-expressed GCN5 acetyltransferase;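 active = every replicate shows inhibition of at least 40%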;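 also: 0% = neutral control wells and 100% = positive control wells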
# DENV2 CPE rescue: protects cells from dengue virus 2 cytopathic effect. DENV2-infected cells, cytopathic effect rescue, plate reader. 350,000 compounds, 1.7% hits. CPE inhibition, % at 9.99 µM. AID 651640; in the data active = CPE inhibition above about 20%, passing the limit was not always enough; tested in BHK-21 cells;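 also: 0% = median of neutral control wells and 100% = median of positive control wells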
# miR-122 sensor: miR-122 inhibition in Huh7 cells | Huh7 miR-122 Renilla luciferase sensor, 48 h; neutral wells = 0, positive control = 100 | activation (reporter increase), % at 12.5 µM | 340,000 compounds, 0.3% hits;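 active = mean replicate activation score at least 90 and every replicate individually at or above 90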;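 also: higher luciferase means less miR-122 activity so hits act as miR-122 inhibitors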
# PvdQ acylase: P. aeruginosa PvdQ acylase inhibition. purified PvdQ acylase, fluorescence plate reader. inhibition, % at 10 µM. 340,000 compounds, 0.063% hits; in the data active = inhibition above about 30%, passing the limit was not always enough;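 also: 0% = vehicle neutral wells and 100% = reference inhibitor wells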
# Statin myotox sup: suppressors of simvastatin-induced myotoxicity in C2C12 myotubes | ATP luminescence, 48 h; scaled: DMSO 0, geranylgeraniol control 100 | rescue of ATP level, % at 7.49 µM | 330,000 compounds, 0.78% hits | AID 602340;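 active = mean ATP rescue above about 67%, or every replicate alone reaching that limit, limit read from the data, passing the limit was not always enough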;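 also: myotubes were challenged with 10 µM simvastatin during compound exposure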
# The depositor's hits bear a star; ? = inconclusive; · = no result shown; [ ] = another dose, or the depositor's remark. Most compounds without a hit are left out; they make up all but 2.2% or so of the library.
SMILES,PGC1a acetyl inh,DENV2 CPE rescue,miR-122 sensor,PvdQ acylase,Statin myotox sup
C[C@@H]1CN([C@@H](C)CO)C(=O)c2cc(-c3cccnc3)cnc2O[C@@H]1CN(C)Cc1ccc(-c2ccccc2)cc1,4,37*,·,·,-8
CCCOc1ccc(C(=O)Nc2ccc(S(=O)(=O)N3C[C@@H]4C[C@@H](C3)c3cccc(=O)n3C4)cc2)cc1,-16,31*,3,-15,-33
COC(=O)C(C)Sc1nc2c(cnn2-c2ccc(F)cc2)c(=O)[nH]1 (centres undefined),-2,0,-2,-6,14
CCNC(=O)C[C@@H]1C=C[C@H](NS(=O)(=O)c2ccc(F)cc2)[C@H](CO)O1,12,2,-8[16.7 µM],·,-1
CN1C(=O)c2cc(NC(=O)C3CCOCC3)ccc2OC[C@H]2O[C@@H](CC(=O)NC3CCCC3)CC[C@H]21,11,4,-5[16.7 µM],·,-7
Cc1ccc(C)c(S(=O)(=O)N(C(=O)c2ccncc2)c2ccc(OC(=O)c3ccncc3)cc2)c1,44*,-1,·,-1,·
C/C(NC(=O)c1cccc(F)c1)=C1/C(=O)C[C@@H]2[C@H]1C2(C)C,7,·,1,0,128*
S=C1NC2=C(CCCC2=C2SCCCS2)C(c2ccccc2)N1 (centres undefined),12,-3,·,-7,·
C[C@H]1CN([C@@H](C)CO)C(=O)c2cc(N(C)C)ccc2O[C@H]1CN(C)S(=O)(=O)c1ccccc1,-7,31*,39[16.7 µM],·,-17
CO[C@@H]1CN(C)C(=O)c2cc(NC(=O)C3CCCCC3)ccc2OC[C@H](C)N(Cc2nccs2)C[C@H]1C,2,-8,·,·,-2
O=c1c2c([nH]c3ccc(Br)cc13)CCCC2,11,·,4,-15,126*
C[C@@H]1CCCCO[C@@H](CN(C)CC2CCCCC2)[C@H](C)CN([C@@H](C)CO)C(=O)c2cc(NS(=O)(=O)c3ccc(F)cc3)ccc2O1,-10,-13,-14[16.7 µM],·,-70
CN1c2ccc(C3=CCCCC3)cc2[C@@H]2[C@@H](CCN2C(=O)C2CC2)[C@@H]1CO,·,6,·,·,·
COc1ccc(OC)c(NS(=O)(=O)c2ccc(N3CCCC3=O)cc2)c1,-26,·,120*,-7,·
O=C(CN1CCN(Cc2ccccc2)CC1)NNC(=O)c1ccccc1,12,26*,-1,8,8
C[C@H](CO)N1C[C@H](C)[C@@H](CN(C)C(=O)CC2CC2)Oc2ncc(C#CC3CC3)cc2C1=O,-10,-2,6[16.7 µM],·,10
CC=Cc1ccc2n(c1=O)C[C@@H]1[C@@H](CO)[C@H](C(=O)NC3Cc4ccccc4C3)[C@H]2N1C(C)=O (mixture of isomers),·,31*,·,·,-4
Cc1ccc(C(C)C)cc1S(=O)(=O)NCc1ccccn1,·,-1,283*,-15,2
COc1ccc(NC(=O)Nc2ccc3c(c2)[C@@H]2C[C@@H](CC(=O)N(C)C)O[C@H](CO)[C@@H]2O3)cc1,5,-5,3[16.7 µM],·,3
O=C(c1ccc(C(F)(F)F)cc1)C1CCCN(C(=O)CCN2CCCO2)C1 (centres undefined),-1,9,13,2,67*
O=C(Nc1ccccc1F)N1CC(=O)N2[C@H](CO)[C@H](c3ccc(C#Cc4ccc(F)cc4)cc3)[C@@H]2C1,4,27*,·,·,·
COc1ccc(S(=O)(=O)N(C)C[C@H]2OCCCC[C@H](C)Oc3ccc(NC(=O)Cc4ccccc4)cc3C(=O)N([C@@H](C)CO)C[C@@H]2C)cc1,6,27*,-8[16.7 µM],·,·
C[C@@H]1CN([C@@H](C)CO)C(=O)c2cc(NS(=O)(=O)c3cn(C)cn3)ccc2O[C@@H]1CN(C)Cc1ccc(Cl)c(Cl)c1,-1,-4,2[16.7 µM],·,21
CC(C)c1nc2sc3c(NCc4ccco4)ncnc3c2c2c1COC(C)(C)C2,59*,·,-2,-16,9
COc1cccc(-c2ccc([C@@H]3[C@H]4CN(C(=O)C5CCC5)CC(=O)N4[C@H]3CO)cc2)c1,-23,12,·,·,·
SMILES,PGC1a acetyl inh,DENV2 CPE rescue,miR-122 sensor,PvdQ acylase,Statin myotox sup
C[C@H]1CN([C@@H](C)CO)C(=O)c2cc(NS(=O)(=O)c3ccc(F)cc3)ccc2O[C@H]1CN(C)S(=O)(=O)c1ccc(F)cc1,-17,-2,-2[16.7 µM],·,28
C[C@@H]1CCCCO[C@@H](CN(C)Cc2ccc(C(=O)O)cc2)[C@@H](C)CN([C@@H](C)CO)C(=O)c2cc(NC(=O)c3ccccc3)ccc2O1,1,-3,17[16.7 µM],·,·
COc1ccc(NC(=O)N2CCCCN3[C@H](C2)[C@H](c2ccc(-c4ccccc4C)cc2)[C@@H]3CO)cc1,-7,27*,-7[16.7 µM],·,·
NCCCn1c(C(=O)c2cc(Cl)c(N)c(Cl)c2)c2ccc([N+](=O)[O-])cc2[n+]1[O-],54*,1,-7,16,-30
C[C@H](CO)N1C[C@H](C)[C@@H](CN(C)C)Oc2c(NC(=O)c3cnccn3)cccc2C1=O,2,30*,-3[16.7 µM],·,3
COc1ccc2sc(-c3ccccc3OC)c(-c3ccc(O)cc3)c2c1,-16,?,2,-12,132*
